From ChEMBL document CHEMBL5308504, “Tm Shift (DSF) assay results for EUbOPEN Chemogenomics Library” (2023)

Key:
Settings in all cases: Compound concentration 20.0 uM, Protein concentration 2.0 uM, Result type QC Liability
[1] = molecular target: Tyrosine-protein kinase ABL1 (Homo sapiens) (UniProt P00519)
[2] = molecular target: Cyclin-dependent kinase 2 (Homo sapiens) (UniProt P24941)
[3] = molecular target: Casein kinase I isoform delta (Homo sapiens) (UniProt P48730)
[4] = molecular target: Glycogen synthase kinase-3 beta (Homo sapiens) (UniProt P49841)
Chain of Glycogen synthase kinase-3 beta (Homo sapiens) (P49841 whole entry, looked up): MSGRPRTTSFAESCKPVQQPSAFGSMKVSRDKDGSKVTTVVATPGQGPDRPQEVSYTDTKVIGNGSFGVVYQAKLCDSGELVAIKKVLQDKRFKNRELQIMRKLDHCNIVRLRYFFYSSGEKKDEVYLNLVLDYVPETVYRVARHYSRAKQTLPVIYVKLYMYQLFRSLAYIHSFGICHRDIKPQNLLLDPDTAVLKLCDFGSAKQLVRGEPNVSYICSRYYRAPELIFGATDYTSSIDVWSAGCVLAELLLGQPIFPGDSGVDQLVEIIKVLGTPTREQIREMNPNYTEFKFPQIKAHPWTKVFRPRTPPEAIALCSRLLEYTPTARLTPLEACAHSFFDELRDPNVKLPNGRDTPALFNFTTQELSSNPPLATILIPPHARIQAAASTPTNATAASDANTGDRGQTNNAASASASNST

[5] = molecular target: Mitogen-activated protein kinase 1 (Homo sapiens) (UniProt P28482)
Chain of Mitogen-activated protein kinase 1 (Homo sapiens) (P28482 whole entry): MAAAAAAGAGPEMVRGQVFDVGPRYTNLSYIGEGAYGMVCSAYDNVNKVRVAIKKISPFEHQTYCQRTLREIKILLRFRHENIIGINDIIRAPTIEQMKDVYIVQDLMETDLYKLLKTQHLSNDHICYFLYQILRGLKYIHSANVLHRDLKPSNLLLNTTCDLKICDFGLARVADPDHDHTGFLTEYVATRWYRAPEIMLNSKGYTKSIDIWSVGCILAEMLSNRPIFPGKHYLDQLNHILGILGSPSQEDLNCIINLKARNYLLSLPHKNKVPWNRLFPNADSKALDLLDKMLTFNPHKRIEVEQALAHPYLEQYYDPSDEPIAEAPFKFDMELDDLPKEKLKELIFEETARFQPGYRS

[6] = molecular target: T1, Aurora kinase A (Homo sapiens) (UniProt O14965)
T1 sequence (whole entry): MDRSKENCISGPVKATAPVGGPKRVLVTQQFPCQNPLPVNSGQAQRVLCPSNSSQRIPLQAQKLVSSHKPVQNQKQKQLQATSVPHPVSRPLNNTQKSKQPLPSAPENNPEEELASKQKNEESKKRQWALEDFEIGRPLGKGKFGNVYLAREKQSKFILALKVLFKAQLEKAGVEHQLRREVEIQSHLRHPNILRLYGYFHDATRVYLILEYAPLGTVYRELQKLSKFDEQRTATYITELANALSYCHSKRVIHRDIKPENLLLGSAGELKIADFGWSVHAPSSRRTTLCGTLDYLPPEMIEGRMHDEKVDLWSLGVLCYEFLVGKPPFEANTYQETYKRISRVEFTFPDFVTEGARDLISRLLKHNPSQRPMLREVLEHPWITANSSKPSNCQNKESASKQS

Chain of Casein kinase I isoform delta (Homo sapiens) (P48730 whole entry, looked up, canonical isoform): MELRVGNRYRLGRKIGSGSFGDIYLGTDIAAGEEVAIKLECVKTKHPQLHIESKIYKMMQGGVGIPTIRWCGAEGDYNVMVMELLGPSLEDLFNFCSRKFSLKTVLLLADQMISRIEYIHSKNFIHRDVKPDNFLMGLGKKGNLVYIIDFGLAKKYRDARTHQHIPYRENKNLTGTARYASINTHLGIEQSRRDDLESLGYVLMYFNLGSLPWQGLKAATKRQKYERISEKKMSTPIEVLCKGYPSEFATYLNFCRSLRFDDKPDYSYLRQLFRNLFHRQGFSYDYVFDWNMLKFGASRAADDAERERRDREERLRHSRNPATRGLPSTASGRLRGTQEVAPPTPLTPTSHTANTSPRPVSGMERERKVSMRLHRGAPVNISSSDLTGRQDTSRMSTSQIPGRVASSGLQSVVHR
Chain of Tyrosine-protein kinase ABL1 (Homo sapiens) (P00519 whole entry): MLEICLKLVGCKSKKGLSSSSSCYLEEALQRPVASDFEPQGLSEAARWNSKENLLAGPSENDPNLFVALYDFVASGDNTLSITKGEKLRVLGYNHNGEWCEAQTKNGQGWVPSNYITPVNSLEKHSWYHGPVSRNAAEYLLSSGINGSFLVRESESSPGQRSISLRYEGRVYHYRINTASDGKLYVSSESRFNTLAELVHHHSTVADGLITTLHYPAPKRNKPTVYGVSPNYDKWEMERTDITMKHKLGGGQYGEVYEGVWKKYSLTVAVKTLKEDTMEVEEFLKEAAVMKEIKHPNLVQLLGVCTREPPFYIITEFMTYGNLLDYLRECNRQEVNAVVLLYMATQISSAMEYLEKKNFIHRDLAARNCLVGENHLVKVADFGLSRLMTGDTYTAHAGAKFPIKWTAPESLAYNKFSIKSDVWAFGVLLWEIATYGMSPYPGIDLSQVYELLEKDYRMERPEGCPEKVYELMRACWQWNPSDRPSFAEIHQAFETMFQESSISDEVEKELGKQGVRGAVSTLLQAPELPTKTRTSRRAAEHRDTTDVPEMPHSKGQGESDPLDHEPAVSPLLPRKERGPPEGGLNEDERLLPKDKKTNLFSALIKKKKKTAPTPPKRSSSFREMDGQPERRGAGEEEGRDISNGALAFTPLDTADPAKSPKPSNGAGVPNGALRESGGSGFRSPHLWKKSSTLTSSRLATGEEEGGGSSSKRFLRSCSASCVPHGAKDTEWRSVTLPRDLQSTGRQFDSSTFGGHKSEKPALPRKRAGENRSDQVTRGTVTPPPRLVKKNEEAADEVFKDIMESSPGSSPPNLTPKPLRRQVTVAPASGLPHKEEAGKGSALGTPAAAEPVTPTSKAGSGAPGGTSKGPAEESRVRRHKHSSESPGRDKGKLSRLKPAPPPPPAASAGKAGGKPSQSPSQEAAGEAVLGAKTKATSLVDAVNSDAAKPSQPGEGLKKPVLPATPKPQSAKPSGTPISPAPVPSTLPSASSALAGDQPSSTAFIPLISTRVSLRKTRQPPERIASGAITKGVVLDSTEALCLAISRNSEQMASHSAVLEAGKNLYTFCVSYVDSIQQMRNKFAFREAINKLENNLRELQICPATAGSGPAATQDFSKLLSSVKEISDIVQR

Row | Structure (SMILES) | ΔTm [1] | ΔTm [2] | ΔTm [3] | ΔTm [4] | ΔTm [5] | ΔTm [6]
1 | COc1cc(F)ccc1-c1cc(Nc2cc(CS(C)(=N)=O)ccn2)ncc1F (stereo not drawn) | 5.35 °C | 5.7 °C | 1.19 °C | 11 °C | 0.27 °C | 6.53 °C
2 | Nc1ncc2c(n1)-c1c([nH]c3ccc(C4=CCOCC4)cc13)CCC2 | 0.44 °C | 1.02 °C | 2.29 °C | 0.71 °C | -0.03 °C | 1.93 °C
3 | COc1ccc(S(=O)(=O)N2CCOCC2)cc1Nc1ccc2c(n1)N(C1CCOCC1)[C@H](C)C(=O)N2C | -0.18 °C | 0.41 °C | -0.08 °C | -0.48 °C | -0.88 °C | 0.03 °C
4 | CN1CCN(c2ccc(Nc3ncc4cc5n(c4n3)C3(CCCCC3)CNC5=O)nc2)CC1 | 0.17 °C | 0 °C | -0.03 °C | 0.02 °C | 0.18 °C | 0.38 °C
5 | C[C@H](CCC(=O)O)[C@H]1CC[C@H]2[C@@H]3CC[C@@H]4C[C@H](O)CC[C@]4(C)[C@H]3C[C@H](O)[C@]12C | -0.07 °C | 0.15 °C | 0.54 °C | -0.7 °C | 0.2 °C | -0.62 °C
6 | COc1cc2nc(-c3cc(F)ccc3O)nc(N[C@@H]3CNC[C@H]3C(C)(C)O)c2cc1OC | 2.31 °C | 3.24 °C | 4.64 °C | 3.22 °C | 3 °C | 3.06 °C
7 | C[C@@H]1OCC2(CCN(c3cnc(Sc4ccnc(N)c4Cl)c(N)n3)CC2)[C@@H]1N | 0.58 °C | 0.91 °C | -0.25 °C | 0.28 °C | 0.06 °C | -0.32 °C
8 | CN(C)CC#Cc1ccc2[nH]c3c(c2c1)-c1nc(N)ncc1CCC3 | 0.75 °C | -0.08 °C | 3.05 °C | 0.06 °C | 0.46 °C | 1.23 °C
9 | Cc1ccc(NC(=O)c2ccc(CN3CC[C@H](N(C)C)C3)c(C(F)(F)F)c2)cc1Nc1nccc(-c2cncnc2)n1 | 17.6 °C | 0.7 °C | 0.73 °C | 0.08 °C | 0.9 °C | 0.26 °C
10 | Cc1cc(=O)n(C)c2cc(N3C(=O)CC[C@H](NS(=O)(=O)CC(C)C)[C@H]3c3ccc(Cl)cc3)ccc12 | 0.08 °C | 0.6 °C | -0.11 °C | -0.55 °C | 0.38 °C | 0.15 °C
11 | COc1cc2nc([C@@H]3CCCS(=O)(=O)C3)n(C)c2cc1NC(=O)c1cccc(C(C)(F)F)n1 | 0.81 °C | 0.09 °C | 0.86 °C | -1.39 °C | 0.05 °C | 1.82 °C
12 | COc1ccccc1-c1cc(Nc2cccc(CS(N)(=O)=O)c2)ncn1 | 2.06 °C | 2.08 °C | -0.11 °C | 4.1 °C | -0.04 °C | 0.53 °C
13 | CN(C)C(=O)c1cc2cnc(Nc3ccc(N4CCN(CCCCNC(=O)COc5cccc6c5C(=O)N(C5CCC(=O)NC5=O)C6=O)CC4)cn3)nc2n1C1CCCC1 (stereo not drawn) | 0.61 °C | 0.81 °C | -0.24 °C | -0.75 °C | 0.11 °C | 4.38 °C
14 | CCc1ccc(N(CC(C)C)S(=O)(=O)c2ccc(OCC3CCOCC3)c(CO)c2)cc1 | -3.79 °C | 0.33 °C | 0.71 °C | 0 °C | 0.2 °C | -8.48 °C
15 | CC(C)(C)c1cnc(CSc2cnc(NC(=O)C3CCN(CC(=O)NCCOCCOCCOCCNc4cccc5c4C(=O)N(C4CCC(=O)NC4=O)C5=O)CC3)s2)o1 (stereo not drawn) | -2.84 °C | 9.12 °C | 0 °C | 10.8 °C | 0.99 °C | 7.5 °C
16 | CCN1CCN(Cc2ccc(C(=O)Nc3ccc(C)c(Oc4ccc5c(c4)CC(=O)N5)c3)cc2C(F)(F)F)CC1 | 12.9 °C | 0.01 °C | 0.95 °C | 0.8 °C | 0.26 °C | -1.25 °C
17 | CC(C)c1nc2c(c3c1[C@@H](c1ccc(C(F)(F)F)cc1)OC31CCOCC1)[C@@H](O)CC(C)(C)C2 | -0.41 °C | 0.52 °C | 0.25 °C | -1.28 °C | -0.13 °C | -0.38 °C
18 | C=CC[C@@H]1/C=C(\C)C[C@H](C)C[C@H](OC)[C@H]2O[C@@](O)(C(=O)C(=O)N3CCCC[C@H]3C(=O)O[C@H](/C(C)=C/[C@@H]3CC[C@@H](O)[C@H](OC)C3)[C@H](C)[C@@H](O)CC1=O)[C@H](C)C[C@@H]2OC | -0.14 °C | -0.14 °C | -0.31 °C | 0.01 °C | -1.81 °C | -0.2 °C
19 | CN(CC(=O)Nc1ccc(F)c(F)c1F)C(=O)c1ccc2c(c1)OCCO2 | 0.3 °C | 0.89 °C | 0.08 °C | -0.75 °C | 0.49 °C | -0.17 °C
20 | Fc1ccc(-c2nc(-c3c(F)cccc3F)[nH]c2-c2ccncc2)cc1 | 4.45 °C | 1.7 °C | 6.41 °C | 7.77 °C | 0.52 °C | -0.55 °C
21 | Cc1nccn1-c1ccc(Sc2cccc(C3(C(N)=O)CCOCC3)c2)cc1 | -0.23 °C | 0.53 °C | -0.21 °C | 0.36 °C | 0.38 °C | -0.31 °C
22 | Cc1cn([C@H](C)CC#N)c(=O)c2cc(Cn3nc(C(F)F)cc3Cl)nn12 | 0.14 °C | -0.62 °C | -0.16 °C | -0.46 °C | 0.16 °C | -1.16 °C
23 | COc1c(OCCCN2CCOCC2)ccc2c1N=C(NC(=O)c1cnc(N)nc1)N1CCN=C21 | 0.09 °C | 0.39 °C | 0.2 °C | -1.01 °C | 0.14 °C | -0.67 °C
24 | CCc1nc(-c2cccc(C)c2)c(-c2ccncc2)s1 | 1.94 °C | -0.27 °C | 3.88 °C | 3.39 °C | 0.28 °C | -0.09 °C

Row | Structure (SMILES) | ΔTm [1] | ΔTm [2] | ΔTm [3] | ΔTm [4] | ΔTm [5] | ΔTm [6]
25 | O=C(O)c1cc2cc(Cc3cccnc3)ccc2o1 | 0.65 °C | 0.63 °C | 0.07 °C | 0.46 °C | -0.29 °C | -0.17 °C
26 | Fc1ccc(-c2nc(-c3ccc4ccccc4c3F)[nH]c2-c2ccncc2)cc1 | 4.64 °C | -0.5 °C | 4.6 °C | 8.59 °C | 0.03 °C | 0.26 °C
27 | Cc1nc2ccc(Oc3ccc(F)cc3)cc2c(=O)n1C[C@H]1CCCN(C(C)C)C1 | 0.92 °C | 0.32 °C | 0.35 °C | -0.38 °C | 0.41 °C | 0.12 °C
28 | COc1cc(C(=O)NCCOCCOCCOCC(=O)N[C@H](C(=O)N2C[C@@H](O)C[C@H]2C(=O)NCc2ccc(-c3scnc3C)cc2)C(C)(C)C)ccc1Nc1ncc(C(F)(F)F)c(Oc2cccc3c2C(=O)CC3)n1 | -2.56 °C | -4.04 °C | 0.94 °C | 0 °C | 0.73 °C | 0.94 °C
29 | Cc1cc(-c2nc(-c3ccc(OC(F)(F)F)cc3)no2)nn1Cc1ccnc(N2CCN(C3CC3)CC2)c1 | 0.32 °C | 0.39 °C | -1.88 °C | -5.07 °C | 0.34 °C | -3.42 °C
30 | Cc1cc([N+](=O)[O-])c(NS(=O)(=O)c2cccc(C(=O)O)c2)cc1-c1cccnc1 | 0.08 °C | 0.85 °C | 0.28 °C | 0.02 °C | 0.58 °C | 0.29 °C
31 | CCN(C)C(=O)c1ccc2c(c1)NC(=O)/C2=C(\NC1CCN(C)CC1)c1ccccc1 | -0.14 °C | 0.01 °C | 0.23 °C | 2.01 °C | 0.03 °C | -0.37 °C
32 | Cc1cc(C)nc(Nc2ncc(C(=O)NCCc3c(C)[nH]c4ccccc34)cn2)c1 | -0.23 °C | 0.75 °C | -0.55 °C | -2.26 °C | -0.02 °C | 0.27 °C
33 | C=C(F)C(=O)N1CCN(c2nc(OC[C@@H]3CCCN3C)nc3c2CCN(c2cccc4cccc(Cl)c24)C3)C[C@@H]1CC#N | -0.03 °C | 0.01 °C | 0.31 °C | 0.36 °C | 0.14 °C | -0.49 °C
34 | CNC(=O)c1cc(C(=O)N[C@H]2[C@@H]3COC[C@@H]32)cc2c1O[C@H](CF)[C@H]2c1ccccc1 | 0.27 °C | 0.34 °C | 0.02 °C | -0.78 °C | 0.3 °C | 0.31 °C
35 | CC(=O)Nc1cccc(-n2c(=O)n(C3CC3)c(=O)c3c(Nc4ccc(I)cc4F)n(C)c(=O)c(C)c32)c1 | -0.1 °C | 0.48 °C | 0.23 °C | -0.51 °C | 0.29 °C | -0.21 °C
36 | CN(C)CCCNc1ccnc(Nc2cccc(Cl)c2)n1 | 2.74 °C | 2.3 °C | 0.78 °C | 6.75 °C | 0.51 °C | 2.26 °C
37 | CC1(C)Cc2nc(C3CCCC3)c([C@@H](F)c3ccc(C(F)(F)F)cc3)c(C3CCCCC3)c2[C@@H](O)C1 | 0 °C | 1.04 °C | 0.11 °C | 0 °C | 0.06 °C | -0.24 °C
38 | CN(C)[C@H]1CCc2nc(NC(=O)c3cccc(Cn4cc(-c5ccc(C#N)cc5)cn4)c3)sc2C1 | 0.14 °C | 0.68 °C | 0.36 °C | 0.72 °C | 0.35 °C | 0.61 °C
39 | COCCN1CCN(CCn2ccc(Nc3ncc4c(n3)-c3c(nn(C)c3-c3ccccc3)C[C@H]4C)n2)CC1 | 2.08 °C | 3.1 °C | 5.97 °C | 0.86 °C | 1.18 °C | 2.79 °C
40 | Cc1sc(C(=O)c2cncnc2N[C@@H]2C[C@H](COS(N)(=O)=O)[C@@H](O)C2)cc1[C@@H]1NCCc2ccc(Cl)cc21 | 0.37 °C | 0.66 °C | -0.59 °C | 0.3 °C | -0.53 °C | -0.27 °C
41 | Oc1c(-c2cccnc2)cnn1-c1ccccn1 | -0.25 °C | 0.31 °C | 0.78 °C | -0.42 °C | 0.36 °C | -0.05 °C
42 | Cc1c(NC(=O)c2ccc(C(C)(C)C)cc2)cccc1-c1cn(C)c(=O)c(Nc2ccc(C(=O)N3CCOCC3)cc2)n1 | 0.18 °C | -0.38 °C | 0.35 °C | -2.28 °C | -1.15 °C | 1.86 °C
43 | Cn1ncc(NC(=O)c2nc(-c3c(F)cccc3F)sc2N)c1N1CC[C@@H](N)[C@H](F)CC1 | 0.6 °C | 1.59 °C | 0.57 °C | 12.4 °C | 0.32 °C | 0.87 °C
44 | N#Cc1ccc(COc2ccc(Br)cc2CNCCO)cn1 | 0.3 °C | 0.22 °C | 0.13 °C | -0.56 °C | 0.45 °C | -1 °C
45 | COc1cc2ncnc(Nc3ccc4c(cnn4Cc4ccccc4)c3)c2cc1OC | -2.25 °C | -2.73 °C | 0.02 °C | -2.74 °C | -0.38 °C | 0.63 °C
46 | CC(=O)Oc1ccc2c(c1)[C@@]1(C)CCC[C@](C)(C(=O)OC(=O)[C@@]3(C)CCC[C@]4(C)c5cc(OC(C)=O)ccc5CC[C@@H]34)[C@@H]1CC2 | 0.17 °C | 0.49 °C | 0.28 °C | -0.85 °C | -2.79 °C | -1.32 °C
47 | CCn1c(CNC(=O)c2ncc(C)nc2N)[n+](CC)c2ccc(C(=O)N(C)CCN(C)C)cc21 | 0.1 °C | 0.39 °C | 0.2 °C | -0.02 °C | 0.08 °C | -0.29 °C
48 | C[C@@H]1CCNC(=O)c2cc3ccc(C(=O)Nc4nc5ccccc5n4CCCN(C)C)cc3n21 | 1.4 °C | 0.73 °C | 2.87 °C | 0.5 °C | 0.36 °C | 3.79 °C
